Reference: PubChem BioAssay (NCI)
Compounds without any hit were thinned out: in the full panel of roughly 83,000, 20% have a hit.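 Negative percent growth values reflect cell death: -40 means 40% of the cells present at the start died, and -100 means all died.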 A number with no mark means an inactive call. The source made the active and inactive calls. The calls were made as follows: active = growth percent below 10; inactive = the rest.

Key:
Test in all cases: NCI-60 one-dose screen, 48 h (100 = growth as untreated, 0 = no growth, -100 = all killed)
Conditions in all cases: 10 µM unless noted
NCI-H23 lung = tested on: NCI-H23 lung
NCI-H226 lung = tested on: NCI-H226 lung
NCI-H322M lung = tested on: NCI-H322M lung
HOP-62 NSCLC = tested on: HOP-62 NSCLC
NCI-H460 lung = tested on: NCI-H460 lung
HOP-92 NSCLC = tested on: HOP-92 NSCLC
NCI-H522 lung = tested on: NCI-H522 lung
A549/ATCC NSCLC = tested on: A549/ATCC NSCLC
786-0 renal = tested on: 786-0 renal
COLO 205 colon = tested on: COLO 205 colon
DU-145 prostate = tested on: DU-145 prostate
K-562 leukemia = tested on: K-562 leukemia
MALME-3M melanoma = tested on: MALME-3M melanoma
MDA-MB-231 breast = tested on: MDA-MB-231 breast
RXF 393 renal = tested on: RXF 393 renal
SF-268 CNS = tested on: SF-268 CNS
SF-295 CNS = tested on: SF-295 CNS
SF-539 CNS = tested on: SF-539 CNS
UACC-257 melanoma = tested on: UACC-257 melanoma
M14 melanoma = tested on: M14 melanoma

| Compound | growth (NCI-H23 lung) | growth (NCI-H226 lung) | growth (NCI-H322M lung) | growth (HOP-62 NSCLC) | growth (NCI-H460 lung) | growth (HOP-92 NSCLC) | growth (NCI-H522 lung) | growth (A549/ATCC NSCLC) | growth (786-0 renal) | growth (COLO 205 colon) | growth (DU-145 prostate) | growth (K-562 leukemia) | growth (MALME-3M melanoma) | growth (MDA-MB-231 breast) | growth (RXF 393 renal) | growth (SF-268 CNS) | growth (SF-295 CNS) | growth (SF-539 CNS) | growth (UACC-257 melanoma) | growth (M14 melanoma) [%] |
| --- | --- | --- | --- | --- | --- | --- | --- | --- | --- | --- | --- | --- | --- | --- | --- | --- | --- | --- | --- | --- |
| COc1cccc(NC(=O)Nc2ccc(Nc3ncnc4[nH]c(C)c(C)c34)cc2)c1 | 111% | 101% | 114% | 103% | 102% | 104% | 90.8% | 92.7% | 113% | 112% | 110% | 94.4% | 122% | 108% | 111% | 94% | 95.5% | 69.3% | 98.3% |  |
| N#CC(C#N)=C1NC(c2ccccc2)=C(c2ccccc2)C(c2ccccc2Cl)=C1C#N | 93.5% | 108% | 107% | 109% | 111% | 109% | 85.5% | 84% | 97.6% | 123% | 112% | 98.1% | 108% | 110% | 121% | 109% | 101% | 108% | 75% |  |
| Cn1cc(-c2ccc3c(c2)ncn3-c2ccc(CC(=O)Nc3cc(C(C)(C)C)on3)cc2)cn1 | 30.2% | 22.2% | 8.78% (active) | 36.2% | 28.5% | 5.11% (active) | 32.8% | 19% | 17.6% | 38.2% | 19.3% | 9.77% (active) | 25.5% | 11% | -25% (active) | 25.6% | 37.2% | -15.8% (active) | 67.1% |  |
| CCN(CC)c1ccc2c(c1)Oc1nc(N)c(C#N)c(N)c1C2Sc1ccc(OC)cc1 (stereo unspecified) | -25.8% (active) | 5.34% (active) | 97.6% | 35.9% | -18.3% (active) | 88.3% | -61.9% (active) | 72.8% | 0.244% (active) | -60% (active) | -0.338% (active) | 13.5% | 1.4% (active) | -0.581% (active) | -0.0562% (active) | 16.5% | 29.1% | -34.6% (active) | 92.1% |  |
| COc1ccc2nc(-c3ccc(OC)c(OC)c3)cc(-c3nnc(SCC(=O)Nc4ccc(/C(C)=N\O)cc4)n3-c3ccccc3)c2c1 | 91.5% | 74.6% | 84.5% | 87.9% | 89.6% | 61.6% | 42% | 70.7% | 88.5% | 112% | 83.1% | 63.5% | 110% | 40.2% | 79.1% | 78.1% | 92.9% | 81.3% | 88% | 92.1 |
| CC(C)NS(=O)(=O)c1cccc(-c2ccc3c4c(n(CCCN(C)C)c(=O)c3c2)-c2ccccc2C4=O)c1 | 98.6% | 92.9% | 104% | 101% | 28.5% | 114% | 86.7% | 83.5% | 33.8% | 98.9% | 108% | -57.8% (active) | 91.6% | 83.8% | 96.1% | 103% | 104% | 90.7% | 107% |  |
| Nc1cc(N)nc(SCC(=O)O)n1 | 102% | 103% | 102% | 104% | 106% | 97.3% | 79.7% | 88% | 99.1% | 114% | 104% | 101% | 103% | 95.4% | 115% | 101% | 106% | 102% | 84.8% |  |
| S=c1ssnc1-c1cc2ccccc2o1 | 84.3% | 92.9% | 91.8% | 86.7% | 70% | 4.61% (active) | 79.2% | 88.2% | 24.1% | 83.6% | 97.5% | 55.7% | 79.8% | 91.2% | 85.6% | 78.8% | 75.1% | 102% | 94.5% |  |
| C[C@H]1[C@H](C)CC[C@]2(C(=O)OCCOCCOCC[P+](c3ccccc3)(c3ccccc3)c3ccccc3)CC[C@]3(C)C(=CC[C@@H]4[C@@]5(C)CC[C@H](OC(=O)C(Cl)Cl)C(C)(C)[C@@H]5CC[C@]43C)[C@H]12 | 5.49% (active) | 15% | 27.8% | 25.3% | 6.27% (active) | -26.6% (active) | -15.3% (active) | 11.2% | -38.3% (active) | -7.06% (active) | 26% | 0.14% (active) | -78.5% (active) | -0.496% (active) | -29.5% (active) | 25.9% | -34.8% (active) | 9.4% (active) | -13.6% (active) |  |
| COc1ccc([C@H]2[C@@H](F)C(=O)N2c2cc(OC)c(OC)c(OC)c2)cc1F | 21.3% | 59% | 46.4% | 31.8% | 7.06% (active) | 32.3% | -8.46% (active) | 15.3% | 22.9% | -68% (active) | 9.46% (active) | 9.45% (active) | 74% | 19.6% | 28.8% | 33.1% | 18.6% | 4.17% (active) | 38.7% |  |
| COc1ccc2oc(=O)cc(-c3nc4ccc(N)cc4[nH]3)c2c1 | 84% | 72% | 86.2% | 70.8% | 102% | 80.2% | 64.1% | 90% | 96.8% | 84.9% | 97.5% | 119% | 121% | 74.2% | 95.1% | 87.5% | 90.2% | 82.3% | 132% |  |
| COc1ccc(/C=C/C(=O)C(CC2CCC2)C(=O)/C=C/c2ccc(OC)c(OC)c2)cc1OC | 3.1% (active) | -0.278% (active) | 10.6% | -39% (active) | -30.3% (active) | -5.24% (active) | -38.2% (active) | -47% (active) | -44.6% (active) | -53.7% (active) | -23% (active) | 1.54% (active) | -13.6% (active) | 6.65% (active) | -72.5% (active) | 2.31% (active) | -16.6% (active) | -38.2% (active) | -16.7% (active) |  |
| C#CCOC(=O)[C@]1(C)CCC[C@]2(C)[C@H]3C[C@H]4C(C(C)C)=C[C@]3(CC[C@H]21)[C@@H]1C(=O)CCC(=O)[C@@H]14 | 84.1% | 85.9% | 102% | 80.1% | 90.9% | 54% | 63.7% | 76.9% | 88.5% | 105% | 102% | 77.2% | 110% | 74.6% | 86% | 99.2% | 83.7% | 84% | 92.3% |  |
| CC(=O)Oc1ccc(O)cc1 | 95.2% | 106% | 97.2% | 113% | 108% | 98.3% | 33.3% | 91.6% | 110% | 120% | 102% | 96.7% | 102% | 95.4% | 115% | 98.8% | 101% | 101% | 83% | 98.3 |
| CCOC(=O)c1c(C)nc2c(c1N)/C(=C/c1ccc[nH]1)C(=O)N2Cc1ccc(C(F)(F)F)cc1 | 51.8% | 38.1% | 74.4% | 23.6% | 16.8% | 41.1% | 43.3% | 48.9% | 22.9% | 75.6% | 79.1% | 63.4% | 62.1% | 18.3% | 48.6% | 55.5% | 29.4% | 40.4% | 77.6% |  |
| N#Cc1c(-c2ccc(F)cc2)nc(N=Nc2c(O)[nH]c3ccccc23)nc1N1CCOCC1 | 70.3% | 57.7% | 61.4% | 72% | 30.9% | 17.3% | 78.6% | 23.4% | 59.4% | 77.9% | 69.1% | 91.8% | 63.7% | 66% | 62.8% | 77.3% | 70.2% | 85.5% | 77.8% |  |
